TRHR enhancer-1: TRH receptor (human) allosteric enhancement | P34981 | TRHR cells, fluo-8 calcium fluorescence, EC20 TRH enhancement | enhancement, % at 2 µM | 0.66% of 360,000 active; in the data active = enhancement above about 30%; also: 0% is about no effect
Target sequence (P34981 whole entry, looked up): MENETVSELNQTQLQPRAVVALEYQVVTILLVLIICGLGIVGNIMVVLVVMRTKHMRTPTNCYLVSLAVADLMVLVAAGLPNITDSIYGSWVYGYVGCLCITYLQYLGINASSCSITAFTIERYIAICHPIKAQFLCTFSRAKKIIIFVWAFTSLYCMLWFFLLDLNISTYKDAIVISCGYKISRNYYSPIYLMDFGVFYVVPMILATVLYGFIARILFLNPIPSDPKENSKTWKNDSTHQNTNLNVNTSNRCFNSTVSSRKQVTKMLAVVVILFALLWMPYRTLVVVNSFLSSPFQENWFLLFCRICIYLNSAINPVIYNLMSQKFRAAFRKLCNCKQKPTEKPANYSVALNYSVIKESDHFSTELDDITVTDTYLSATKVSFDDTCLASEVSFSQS
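Enhancer read-out: after compound pinning and an initial kinetic agonist-mode read, an EC20 of TRH (10 nM final) was injected and fluo-8 calcium signal (Ex 480/Em 530) followed at 1 s/cycle for 100 cycles in TRHR-expressing cells.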
D1 agonist: agonists of human D1 dopamine receptor | P21728 | HEK293 T-REx D1 cells, calcium flux, agonist mode | activation, % at 2 µM | 1% of 360,000 active | AID 504660; in the data active = activation above about 30%; also: 0% is about no effect
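Agonism was scored from calcium flux recorded over 180 s (1 read/s) after pintool compound addition, following a 10-cycle baseline. Cells were inducible force-coupled HEK293 TREx D1, plated overnight at 30 C and loaded with no-wash calcium dye.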
D1 antagonist: antagonists of human D1 dopamine receptor. P21728. HEK293 TREx D1 cells, calcium flux, dopamine EC80; active compounds read low. activity change, negative = inhibition, % at 10 µM. 3.2% of 360,000 active; in the data active = activity change below about -30%; also: % is scaled to controls: 0 for no effect and ±100 for the full control effect
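Allosteric or orthosteric antagonism assessed as attenuation of the calcium response to EC80 dopamine, added 180 s after compound, in induced HEK293 Trex D1 cells loaded with no-wash calcium dye.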
D1 PAM: enhances dopamine response at the human D1 receptor; P21728; HEK293 TREx D1 cells, calcium flux, dopamine EC20 potentiation; potentiation, % at 10 µM; 0.036% of 360,000 active; in the data active = potentiation above about 30%; also: 0% is about no effect
TRHR agonist-1: activates the human TRH receptor; P34981; TRHR cells, calcium flux fluo-8, FDSS agonist mode; activation, % at 2 µM; 0.18% of 360,000 active; AID 493084; in the data active = activation above about 30%; also: 0% is about no effect
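TRHR-expressing cells, plated overnight in medium with 10% serum, were loaded with fluo-8 calcium dye at room temperature. After a 10 s baseline, library compound was pin-added and calcium release was recorded kinetically (ex 480/em 530) as agonist response.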
TRHR enhancer-2: human TRH receptor allosteric enhancement confirmation. 970 tested, under 10 active. AID 493076. TRH receptor cell assay, enhancer confirmation qHTS. activity change, negative = inhibition, % at 46.1 µM. shares compounds with TRHR enhancer-1;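 also: compound effect scored on response to added TRH at EC20 of 10 nM; 0% is about no effect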
TRHR agonist-2: confirmation of human TRH receptor agonists. shares compounds with TRHR enhancer-1. TRHR-expressing cells, agonist activation read-out. Potency, µM (top dose mostly 46.1 µM), inactives show at the highest dose activation, hits mostly activators. 8% of 970 active; also: potency is read from the fitted curve at half-maximal effect; 0% is about no effect; nearly all actives have a fitted effect of over 75% in size
The depositor's hits bear a star; ? = inconclusive; nt = not tested or not shown. Only some compounds are listed: those with a hit (about 4.6% of all), similar ones and a draw of the others. Unless noted, calls follow the shape of the dose curve; as a rule, active = well fitted curve in the direction sought with a large enough effect; inconclusive = small, poorly fitted or top-dose-only effect, or another doubt; inactive = no such curve, though single readings can be large; an effect the other way counts as inactive or inconclusive.

SMILES | TRHR enhancer-1 | D1 agonist | D1 antagonist | D1 PAM | TRHR agonist-1 | TRHR enhancer-2 | TRHR agonist-2
CCOc1ccc(C(=O)Nc2c3c(nn2-c2ccc(C)cc2)CS(=O)C3)cc1OCC (configuration not stated) | 42* | 2 | 6 | -5 | 0 | -2 | 0%
O=C(CN1CCCC1)N1c2ccccc2Sc2ccc(C(F)(F)F)cc21 | -2 | 1 | 11 | -2 | 1 | nt | nt
Cc1ccc2[nH]c(=O)c3cc(C(=O)NCCc4ccc(Cl)cc4)sc3c2c1 | 57* | 3 | -25 | -1 | 2 | 3 | 1%
CN(c1ccc(C(=O)N2CCN(c3ccc(F)cc3)CC2)cc1)S(C)(=O)=O | 56* | -1 | 0 | -5 | 1 | -6 | -1%
CCOC(=O)c1cc(-c2ccccc2)n(CC(=O)NC(C)(C)C)c1C | 57* | -1 | 5 | -2 | -2 | -11 | 0%
O=C(Nc1ccc(Nc2ccccc2)cc1)N1CCOCC1 | -1 | 3 | -20 | -2 | 0 | nt | nt
Cn1cc(S(=O)(=O)c2cccc(Cl)c2)c(=O)c2cc(F)c(N3CCN(c4ccccc4)CC3)cc21 | 59* | 4 | 9 | 0 | -1 | 1 | 0%
Cc1ccc2oc(-c3cc(NC(=O)c4ccc5c(c4)OCCO5)cc(C)c3O)nc2c1 | 2 | 0 | 4 | -3 | -1 | nt | nt
COc1cc(C(=S)N2CCOCC2)ccc1OC(=O)c1cccc(C)c1 | 49* | 7 | -10 | -1 | -1 | -10 | 0%
CCOCCCNC(=O)c1cc(Sc2ccc(F)cc2)nc2ccccc12 | 49* | 4 | 4 | -4 | 0 | -7 | 3%
COc1ccc2nc(N=Nc3ccc(N(C)C)cc3)sc2c1 | 86* | 8 | -10 | -2 | -1 | 3 | -1%
O=C(N/N=C\c1c(O)ccc2ccccc12)c1ccc(S(=O)(=O)N2CCCCC2)cc1 | 26 | 52* | -8 | -9 | 60* | ? | 18µM*
Cc1ccc2c(CC(=O)OCC(=O)N(CC(C)C)c3c(N)n(Cc4ccccc4)c(=O)[nH]c3=O)coc2c1 | 49* | 4 | -16 | -3 | 0 | 0 | ?
CNC(=O)c1ccccc1NC(=O)c1c(O)c2c([nH]c1=O)CCCC2 | 1 | 1 | 15 | -6 | -1 | nt | nt
Cc1ccc(Cl)cc1N1CCN(S(=O)(=O)N2CCCCC2)CC1 | 43* | 10 | 12 | -1 | 0 | 0 | 1%
COc1cc(C)nc(NCc2ccccc2)n1 | -3 | 4 | 3 | -3 | 0 | nt | nt
CCN(CC)c1ccc(/C=c2\sc3nc4ccccc4n3c2=O)c(O)c1 | -2 | 179* | -38* | 0 | 26 | 2 | 21µM*
O=C(Nc1ccccc1)c1sc(N2CCOCC2)nc1-c1ccccc1 | -5 | 2 | -1 | -7 | 0 | nt | nt
COc1ccc(Cl)cc1NC(=O)CCS(=O)(=O)c1cccc2nonc12 | 11 | -1 | 41 | 2 | 0 | nt | nt
Cc1ccc(NC(=O)CCS(=O)(=O)c2cccc3nsnc23)c(C)c1 | -6 | 2 | 6 | -1 | 0 | nt | nt
CCCCOc1ccc(C(=O)NCC(=O)N2CC(C)CC(C)C2)cc1 (configuration not stated) | -3 | 4 | -3 | nt | 40* | -7 | 5%
CCCn1c(SCC(=O)N2CCCCC2)nnc1-c1ccco1 | 49* | 2 | 15 | -2 | 0 | 4 | -1%
COc1ccc(Nc2cc(C)nc3ccccc23)cc1 | -6 | 2 | 1 | -3 | 0 | nt | nt
Nc1nnc(-c2cc3c(ccc4ccccc43)oc2=O)s1 | -1 | 49* | -9 | 12 | 41* | 7 | ?
Cn1c(-c2ccc3ccccc3n2)nc2cnccc21 | 54* | 2 | 9 | -5 | -1 | ? | 0%
SMILES | TRHR enhancer-1 | D1 agonist | D1 antagonist | D1 PAM | TRHR agonist-1 | TRHR enhancer-2 | TRHR agonist-2
CC(CNC(=O)c1csc2c1CCCCC2)c1ccccc1 (configuration not stated) | -3 | 12 | -1 | -6 | 2 | nt | nt
Cc1cc(F)ccc1NC(=O)CCCN(C)S(=O)(=O)c1ccc(F)cc1 | -6 | 4 | -6 | -5 | -1 | nt | nt
CCOC(=O)/C(N=Nc1c(C)n(C)n(-c2ccccc2)c1=O)=C(/O)c1ccccc1 | -3 | 1 | -5 | -1 | 0 | nt | nt
Oc1ccc(C(c2nnnn2C2CCCC2)N2CCc3ccccc3C2)cc1 (configuration not stated) | 1 | 2 | 4 | -1 | 45* | -12 | 1%
COc1ccc(Cl)cc1NC(=O)CN(C)C(=O)Cc1ccc2c(c1)CCC2 | -2 | 0 | 8 | 4 | 0 | nt | nt
CCOC(=O)c1sc2ccccc2c1S(=O)(=O)Nc1ccc(OC)c(Cl)c1 | -3 | 7 | -19 | -6 | 0 | nt | nt
CCOC(=O)c1sc(=S)n(C)c1C | 0 | 2 | 2 | 2 | 0 | nt | nt
CCN(CC)CCCNC(=O)c1ccc(Cn2c(SCc3ccccc3)nc3cccnc32)cc1 | -5 | 0 | 3 | -3 | 0 | nt | nt
COc1ccc(C(=O)Nc2ccccc2C(=O)NC(C(=O)NCc2ccco2)C(C)C)cc1 (configuration not stated) | 48* | 1 | -12 | -2 | 0 | 0 | 0%
O=C(O)c1cccc(CSc2nc(-c3ccc(Cl)cc3)cc(C(F)(F)F)n2)c1 | 42* | 9 | -37* | 0 | 0 | -10 | ?
CS(=O)(=O)N1CCN(c2ccc(NC(=S)NC(=O)c3cccs3)cc2)CC1 | 44* | 6 | 2 | -8 | -1 | -5 | 0%
O=S(=O)(Nc1ncnc2c1oc1ccccc12)c1ccc(Cl)s1 | 51* | -1 | 9 | 3 | 0 | -8 | 5%
CN(C)c1ccc(/C=C/C(=O)c2cccnc2)cc1 | 6 | 176* | 0 | -9 | 95* | nt | nt
CCCCOc1ccc(CNC(=O)c2cnc3sc(N4CCCC4)nn3c2=O)cc1 | -1 | 1 | -10 | -4 | -1 | nt | nt
COc1cc(/C=C/c2nc3ccccc3s2)cc(OC)c1O | 4 | 10 | -19 | -5 | 32* | 2 | ?
O=C(COC(=O)CSc1ccc(F)cc1)NCCCc1ccccc1 | 3 | 4 | 25 | -2 | -1 | nt | nt
CCN(CC)C(=O)c1c(-c2ccccc2)c(-c2ccccc2)nn(C)c1=O | -4 | 0 | -11 | 0 | 0 | nt | nt

Source: PubChem (National Center for Advancing Translational Sciences (NCATS))
